Bioassay records: PubChem BioAssay, National Center for Advancing Translational Sciences (NCATS)
Tb PYK inh – T. brucei pyruvate kinase inhibition | Q57TT1 | TbPYK enzyme, Kinase-Glo Plus ATP luminescence, 45 min | Potency, µM (top dose mostly 76.8 µM), hits mostly inhibitors | 410,000 compounds, 0.12% hits | AID 624173; note: nearly all actives have a fitted effect of over 50% in size
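Luminescence from Kinase-Glo Plus, added after a 45-minute room-temperature reaction, served as the end-point read-out. The enzyme and substrate were preincubated with compound before ADP (130 uM final) initiated turnover. Concentration-effect curves came from normalized qHTS data.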
FMDV antiviral – foot and mouth disease virus antiviral activity | FMDV antiviral cell-based qHTS | Potency, µM (doses to about 57.9 µM), actives largely listed as inhibitors | 410,000 compounds, 1.2% hits | AID 1159524; calls by dose curve; tested in HEK293T cells; note: read-out not given here; nearly all actives have a fitted effect of over 45% in size
RE007 growth inh – less growth of the S. pombe RE007 Vpr strain; S. pombe RE007 Vpr strain, BacTiter-Glo ATP luminescence, 24 h; Potency, µM (top dose mostly 92.2 µM), actives largely listed as inhibitors; 360,000 compounds, 0.21% hits; AID 651644; active = well fitted falling curve with a large enough effect; inconclusive = small, poorly fitted or top-dose-only effect; inactive = no such curve, though single readings can be large or run the other way; note: nearly all actives have a fitted effect of over 50% in size
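Fission yeast strain RE007, carrying one chromosomally integrated HIV-1 vpr copy, was seeded at OD 0.01 in PMG+AL medium with 23 nL pinned compound. After 24 h at 30 °C and 99% humidity, viability was read by BacTiter-Glo luminescence.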
Sm TGR inh – S. mansoni TGR enzyme inhibition | Q962Y6 | purified TGR, DTNB reduction, TNB absorbance 405 nm | Potency, µM (doses to about 114 µM), usual class: inhibitors | 360,000 compounds, 3% hits | AID 485364; note: nearly all actives have a fitted effect of over 60% in size
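TGR 20 nM + NADPH 100 uM (dispensed conc.), cpd preinc 15 min RT; start with NADPH (500 uM addition) then DTNB (15 mM addition). Kinetic TNB absorbance, 405 nm filter. Four-parameter Hill fit across titration.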
Numbers stand for hits; n = inactive; u = inconclusive; x = no result shown. Hits are enriched below; roughly 3.7% of the tested compounds scored in any of these assays. Unless noted, calls come from the whole dose curve; as a rule, active = well fitted curve in the direction sought with a large enough effect; inconclusive = small, poorly fitted or top-dose-only effect, or another doubt; inactive = no such curve, though single readings can be large; an effect the other way counts as inactive or inconclusive.

SMILES | Tb PYK inh | FMDV antiviral | RE007 growth inh | Sm TGR inh
COc1ccc(-c2nc(SCC(=O)N3CCC(C)CC3)n[nH]2)cc1 | n | n | x | n
COc1ccc2oc(C(=O)N3CCN(C(=O)c4ccco4)CC3)c(C)c2c1 | n | n | n | 50µM
CCCC(=O)N(C1CC(C)C(C#N)(C#N)C1(C#N)C#N)N(C)C (stereo not drawn) | n | 16µM | n | 2µM
FC(F)(F)c1cnc(NNC(=S)Nc2cccnc2)c(Cl)c1 | n | n | n | n
CCCCc1c(-c2cccc(F)c2)ncn1CCc1ccccc1OC | n | 25µM | n | x
COc1ccccc1N1C(=O)C2ON(c3ccccc3)C(c3ccc(N(C)C)cc3)C2C1=O (stereo not drawn) | x | x | x | 5µM
CC(C)(CO)NC(=O)c1cnn(-c2nccc(-c3ccc4c(c3)OCO4)n2)c1C1CC1 | x | n | x | x
O=C(Nc1ccc2snnc2c1)N1CCOCC1 | n | n | n | n
O=C(Nc1ccccc1F)c1ccc(O)c2ncccc12 | x | x | x | n
O=C(O)C(=O)Nc1cccc(C2=NN=N[N]2)c1 | n | x | x | x
COc1ccccc1-c1nc2cc(C(=O)NC[C@H]3CCc4ccccc4O3)cc(NC(C)=O)c2n1C | x | n | x | x
CCOC(=O)[C@]12Cc3c(cc(OC)c(OC)c3OC)[C@H]1N(C)C(=O)c1ccccc12 | n | n | n | x
CCOc1ccc(N2Cc3ccccc3C2)cc1 | n | n | n | 56µM
C/C=C/C=C\C(=O)Nc1cccc(C2=NOC3(C2)C[C@@H](C(N)=O)N(C(=O)/C(C)=C/C)C3)c1 (stereo partly drawn) | n | n | n | 2.5µM
COc1cccc2c1C(=O)c1c(O)c3c(c(O)c1C2=O)C[C@@](O)(C(=O)CO)C[C@@H]3O[C@@H]1C[C@H](N)[C@H](O)[C@H](C)O1 | x | n | x | x
Cc1ccc(NC(=O)C2CCCN(S(=O)(=O)c3cccc4cccnc34)C2)c(C)c1 (stereo not drawn) | n | u | x | n
O=C1c2ccccc2NC(c2ccc(Br)o2)N1O (stereo not drawn) | n | n | x | 11µM
Cc1c(NC(=S)NC(=O)c2sc3ccccc3c2Cl)cccc1C(=O)O | n | n | n | 3.2µM
CN(C)c1ccc(CNc2nc(-c3ccco3)nn2S(=O)(=O)c2ccc(Cl)cc2)cc1 | n | n | x | n
O=C(c1cc2ccccc2cc1O)N1CCCC(C(F)(F)F)C1 (stereo not drawn) | n | n | n | 28.2µM
CCOC(=O)C1(CCc2ccccc2)CCN(C2CCSCC2)CC1 | n | n | n | 11µM
CS(=O)(=O)c1nc2ccccc2n1Cc1ccccc1 | n | n | n | n
C=C/C=C/CC1=C(C)[C@@H](OC(=O)[C@@H]2[C@@H](/C=C(\C)C(=O)OC)C2(C)C)CC1=O (tested in a mixture with another compound) | n | x | x | x
COc1ccc(/C=C/C(=O)C2C(=O)C=C(C)OC2=O)cc1O (stereo not drawn) | n | n | n | n
CCc1cc(-c2n[nH]c(=S)n2C(C)c2ccccc2)cs1 (stereo not drawn) | n | n | n | n
SMILES | Tb PYK inh | FMDV antiviral | RE007 growth inh | Sm TGR inh
Cc1nc(-c2ccccc2)sc1-c1ccc(SCC(=O)NCc2ccccc2Cl)nn1 | n | n | x | n
O=C(Nc1cc(Sc2ccccn2)cc([N+](=O)[O-])c1)c1ccc([N+](=O)[O-])cc1 | u | 22µM | n | n
Cn1c(=O)c(-c2cc(F)cc(F)c2)nc2cnc(N3CCOCC3)nc21 | x | n | x | x
Cc1ccc(C(=O)Nc2cnn(-c3ccc(C(=O)NCc4nc(-c5ccccc5)n[nH]4)cc3)c2)c(C)c1 | x | n | x | x
COc1cc(C=C2CCCC(=Cc3ccc(OCC4CO4)c(OC)c3)C2=O)ccc1OCC1CO1 (stereo not drawn) | n | 11.2µM | n | x
c1ccc(C(c2ccccc2)N2CC[C@@]3(CCCNC3)C2)cc1 | n | n | x | x
CN(C)CCNC(=O)c1ccc(Cn2c(=O)c3cccn3c3cccnc32)cc1 | n | n | x | n
C(=C\c1ccccc1)/CSc1nnc(-c2cnccn2)n1Cc1ccco1 | n | n | n | 20µM
CCOc1ccc(N(CC(=O)NCc2ccco2)S(=O)(=O)c2ccc(OC)c(OC)c2)cc1 | n | n | n | 31.6µM
CCOc1ccc(/C=C2\SC(=S)NC2=O)cc1OC | n | n | n | n
O=C(O)CSCC(=O)Nc1ccc(C2CCCCC2)cc1 | n | 1.1µM | n | n
